Assay outcomes from PubChem.
The list is not random: actives were taken first. Their share in the collection is about 2.4%.
D2 antagonist – antagonists of human D2 dopamine receptor; inhibition, % at 10 µM; AID 485344; hit rate 2% among 340,000; P14416; HEK293 TREx D2 cells, calcium flux, dopamine EC80; in the data active = inhibition above about 30%; inactive = below that, where a call was filed; note: 0% is about no effect
Target sequence (P14416 whole entry, looked up): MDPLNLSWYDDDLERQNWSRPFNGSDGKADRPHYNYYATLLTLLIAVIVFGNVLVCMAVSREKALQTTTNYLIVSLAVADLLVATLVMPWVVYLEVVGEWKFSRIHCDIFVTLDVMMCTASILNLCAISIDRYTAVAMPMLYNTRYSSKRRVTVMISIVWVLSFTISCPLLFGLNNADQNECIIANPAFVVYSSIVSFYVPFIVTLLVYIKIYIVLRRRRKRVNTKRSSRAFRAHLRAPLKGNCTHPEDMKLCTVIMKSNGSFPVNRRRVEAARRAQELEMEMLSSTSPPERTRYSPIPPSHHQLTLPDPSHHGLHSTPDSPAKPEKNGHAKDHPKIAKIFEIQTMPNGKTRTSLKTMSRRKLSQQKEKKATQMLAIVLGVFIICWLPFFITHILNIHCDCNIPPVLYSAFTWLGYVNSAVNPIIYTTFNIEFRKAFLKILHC
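In this primary screen, negative modulation is detected by tracking calcium flux after an EC80 dopamine challenge in inducible HEK293 T-REx D2 cells preexposed to test compound for 180 s.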
D2 PAM-1 – positive allosteric modulators of human D2 dopamine receptor; P14416; HEK293 T-REx D2, calcium flux, EC20 dopamine potentiation; AID 485347; hit rate 0.34% among 340,000; potentiation, % at 10 µM;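 active = potentiation over 3 SD above the plate norm, cut at about 30% in these data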; note: 0% is about no effect
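Tetracycline-induced Hek293 Trex D2 cells, force-coupled to calcium, loaded with no-wash calcium dye. Compound added with 180 s kinetic read for agonism, then EC20 dopamine and a further 180 s read for potentiation.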
D2 PAM-2 – positive allosteric modulators of human D2 dopamine receptor. DiscoveRx D2 beta-arrestin cells, luminescence, 90 min; 100% = 57 uM dopamine signal. potentiation, % (no concentration beside the values). hit rate 0.23% among 360,000. AID 624464; in the data active = potentiation above about 50%; inconclusive = mostly about 30% to 49%
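D2 cells co-treated with compound plus 50 nM dopamine (EC20) for 90 min at 37 deg C to detect potentiation. Beta-arrestin recruitment was read as enzyme-fragment luminescence after 1 h at ambient temperature. Full response was set by 57 uM dopamine.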
D2 ag-1 – human D2 receptor agonism in beta-arrestin assay. DiscoveRx PathHunter D2 beta-arrestin, luminescence, 90 min; 100% = 57 uM dopamine signal. activation, % (concentration not given with the values). AID 624465. hit rate 0.084% among 360,000; in the data active = activation above about 40%; inconclusive = between about 15% and that limit
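DiscoveRx PathHunter D2 beta-arrestin cells (2,100/well) attached overnight, then compound-stimulated 90 min at 37 C in HBSS/10 mM HEPES/0.1% Tween-20 buffer; beta-galactosidase complementation read by luminescence after 1 h at ambient temperature. Dopamine 57 uM final (EC100) as control.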
D2 ag-2 – agonists of human D2 dopamine receptor | hit rate 0.53% among 340,000 | HEK293 T-REx D2 cells, calcium flux agonist mode | activation, % at 2 µM | AID 485358;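 active = activation over 3 SD above normal in the single-dose calcium agonist read, cut at about 30% in these data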; note: 0% is about no effect
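Agonism scored from kinetic calcium signal (1 read/sec, 180 s) following compound pin transfer, after a 10 s baseline. Cells: HEK293 Trex line expressing inducible D2 receptor coupled to calcium, dye-loaded after overnight culture at 30 C.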
Active calls of the source: *.

Screening COc1ccc(-c2cc(C3CCN(Cc4cccc(C(F)(F)F)c4)CC3)[nH]n2)cc1 returned D2 antagonist 59*, D2 PAM-1 -23, D2 PAM-2 -13, D2 ag-1 4 and D2 ag-2 -1.
Screening Cc1ccc(CNC(=O)c2ccc(N3CCC4(CC3)CC(c3ccccc3)=NO4)c([N+](=O)[O-])c2)cc1 returned D2 antagonist 45*, D2 PAM-1 -7, D2 PAM-2 -28, D2 ag-1 -3 and D2 ag-2 7.
Screening COc1cccc(N2CCN(CC(=O)Nc3nnc(-c4ccccc4)s3)CC2)c1 returned D2 antagonist -12, D2 PAM-1 3, D2 PAM-2 0, D2 ag-1 0 and D2 ag-2 0.
For O=c1c2ccccc2n2nnnc2n1-c1ccccc1 the results were D2 antagonist 13, D2 PAM-1 32*, D2 PAM-2 -8, D2 ag-1 -2 and D2 ag-2 1.
For CCOC(=O)c1ccc2c(c1)N(CC(=O)N1CCCC1)C(=O)C(C)(C)O2 the results were D2 antagonist -2, D2 PAM-1 45*, D2 PAM-2 -15, D2 ag-1 -3 and D2 ag-2 0.
CCOC(=O)c1cc(NC(=O)c2ccc(C)cc2)c(=O)n2c1oc1ccc(Cl)cc12 was read as D2 PAM-1 -2 and D2 ag-2 -1.
COc1ccc(OC)c(-c2cc(C(=O)NCc3ccc(Cl)cc3)no2)c1 was read as D2 antagonist 62*, D2 PAM-1 -13, D2 PAM-2 -19, D2 ag-1 -3 and D2 ag-2 1.
Screening CC(Oc1ccc2ccc(=O)oc2c1)C(=O)NC(Cc1c[nH]c2ccc(O)cc12)C(=O)O (stereo unspecified) returned D2 antagonist 44*, D2 PAM-1 -24, D2 PAM-2 7, D2 ag-1 9 and D2 ag-2 -1.
Screening CCOC(=O)c1c(S(=O)(=O)N2CCCC(C(=O)NCc3ccccc3OC)C2)c(C)n(C)c1C (stereo unspecified) returned D2 PAM-1 10 and D2 ag-2 -3.
Cc1noc(C)c1S(=O)(=O)NCCc1csc2nc(-c3ccc(Cl)cc3)nn12 was read as D2 PAM-1 -8 and D2 ag-2 1.
CCOc1ccc(NC(=O)C2CCN(S(=O)(=O)c3ccc4c(c3)oc(=O)n4C)CC2)cc1 was read as D2 PAM-1 -5 and D2 ag-2 0.
For Cc1ccc(OCCCCN2CCCC(C)C2)c([N+](=O)[O-])c1 (stereo unspecified) the results were D2 antagonist 91*, D2 PAM-1 -30, D2 PAM-2 -23, D2 ag-1 -1 and D2 ag-2 -1.
For Cc1cccc(Cn2c(CNS(=O)(=O)c3ccc(C(C)C)cc3)nc3cccnc32)c1 the results were D2 PAM-1 8 and D2 ag-2 1.
Screening Cc1cc(O)c(C(c2ccc(F)cc2)N2CCCCC2)c(=O)n1Cc1ccco1 (stereo unspecified) returned D2 PAM-1 -5 and D2 ag-2 -1.
For Cc1ccnc(N2C(=O)c3cccc4c([N+](=O)[O-])ccc(c34)C2=O)c1 the results were D2 antagonist 6, D2 PAM-1 -5, D2 PAM-2 51*, D2 ag-1 9 and D2 ag-2 2.
`COc1ccc(N2CCN(C(=O)c3ccc(NS(=O)(=O)c4cccc(F)c4)cc3)CC2)cc1` gave D2 antagonist 3, D2 PAM-1 34*, D2 PAM-2 3, D2 ag-1 0 and D2 ag-2 0.
For O=C(OCCN1C(=O)c2cccc3c(N4CCOCC4)ccc(c23)C1=O)c1cc(Cl)cc(Cl)c1 the results were D2 antagonist 3, D2 PAM-1 -2 and D2 ag-2 48*.
For COc1ccc(CN2CCC(CO)(Cc3ccccc3)CC2)cc1Cn1cccn1 the results were D2 antagonist 37*, D2 PAM-1 -18, D2 PAM-2 -5, D2 ag-1 -6 and D2 ag-2 -1.
`C(=N\Nc1nc(-c2ccccc2)cs1)/c1cccs1` gave D2 antagonist -11, D2 PAM-1 5, D2 PAM-2 63*, D2 ag-1 13 and D2 ag-2 -1.
COc1ccc(N2CCN(CCC(N)=O)CC2)cc1 was read as D2 antagonist -8, D2 PAM-1 -8, D2 PAM-2 -7, D2 ag-1 4 and D2 ag-2 0.
CN(C)CCNC(=O)c1ccc(-n2c(-c3ccccc3)cc3c2CCCC3)cc1 was read as D2 PAM-1 -5 and D2 ag-2 0.
`COc1ccc(C(=S)N2CCOCC2)cc1OC(=O)c1ccc([N+](=O)[O-])cc1` gave D2 antagonist -10, D2 PAM-1 16, D2 PAM-2 14, D2 ag-1 8 and D2 ag-2 1.
`Cc1cc(Nc2ccc(Cl)cc2)n2ncnc2n1` gave D2 antagonist -3, D2 PAM-1 5, D2 PAM-2 -4, D2 ag-1 -2 and D2 ag-2 0.
Clc1ccc(-c2ccc(CNCC3CCCO3)o2)cc1 (stereo unspecified) was read as D2 antagonist 35*, D2 PAM-1 -23, D2 PAM-2 -8, D2 ag-1 3 and D2 ag-2 -2.
`Cc1nc2sc(C(=O)OCC(=O)N3c4ccccc4CC3C)c(C)c2c(=O)[nH]1` (stereo unspecified) gave D2 antagonist 52*, D2 PAM-1 -7, D2 PAM-2 -1, D2 ag-1 -1 and D2 ag-2 5.
Screening COc1cc(Cl)ccc1OCc1cc(C(=O)N2CCN(C)C(=O)[C@@H]2C)no1 returned D2 PAM-2 4 and D2 ag-1 0.
Cc1ccc(NC(=O)CN2CCSc3ccc(S(=O)(=O)N4CCCC4)cc32)cc1C was read as D2 PAM-1 -6 and D2 ag-2 0.
For COc1ccc(CN2CCCC(N3CCN(c4cccc(Cl)c4)CC3)C2)cc1OC (stereo unspecified) the results were D2 antagonist 26, D2 PAM-1 -17, D2 PAM-2 -42, D2 ag-1 -2 and D2 ag-2 38*.
Screening Cc1ccn(CC(C)C(=O)O)n1 (stereo unspecified) returned D2 antagonist 34*, D2 PAM-1 -14, D2 PAM-2 -4, D2 ag-1 -3 and D2 ag-2 1.
